The campaign covered roughly 290,000 compounds. About 27,000 (9.3%) were called active. This is one part of a sample in which actives are shown more often than they occur. Values without a mark were called inactive. Cut-off read from the data, not from the text of the source: active = inhibition mostly above about 28% (no sharp cut-off); inactive = mostly below about 43%. Where a SMILES comes first, the peptide text is derived from it. Bridges are numbered along the chain shown (N, C = ends).

This test can be described thus: A qHTS for Small Molecule Inhibitors of Shiga Toxin. Note: 0% is about no effect. The following applies: Vero cells, Shiga toxin protein synthesis inhibition reporter; at 38.7 µM, active compounds read high.
Consider `O=C(CSc1nnc(-c2cccnc2)n1CCc1ccccc1)NCc1ccccc1`, for which the inhibition is 9.64%. `CC(C)(C)NS(=O)(=O)c1ccc(NC(=O)C2CCCO2)cc1` (stereo unspecified): the inhibition is -21.4%. On to `O=C(NCC1CCCO1)c1ccc2ccccc2n1` (stereo unspecified), for which the inhibition is 69.8% (active). Turning to `N/C(=N\OC(=O)Cc1ccccc1[N+](=O)[O-])c1ccc(Br)cc1`, the inhibition is 49%. Turning to `N#CCc1ccc(NC(=O)c2ccccc2C(=O)Nc2ccc(CC#N)cc2)cc1`, the inhibition is 57.5% (active).

Take `Cn1cccc1C(=O)Nc1nccs1`: the inhibition is 39.3% (active).

For the compound `CC(C)CNC(=O)COC(=O)/C=C/c1ccco1`, the inhibition was -5.59%. With `COc1ccc(/C=C/C(=O)NC(=S)N2CCCC(C(N)=O)C2)cc1` (stereo unspecified), the inhibition was 12.4%. In the case of `O=C(NCc1ccccc1)C(c1ccccc1)N(C(=O)c1csnn1)c1ccc(F)cc1` (stereo unspecified) it was -3.73%; in that of `O=C(Nc1nnc(-c2ccc(Cl)cc2)o1)c1ccccc1Br`, 16.2%.

On to `COC(=O)/C(C#N)=C/c1occc1C`, for which the inhibition is -2.66%. To `COc1ccc(Cn2c(=S)[nH]c3cc(C(=O)NCCCN4CCOCC4)ccc3c2=O)cc1` belongs 18.7%; to `COc1ccc(Cc2nc(-c3ccccn3)no2)cc1OC`, 56.5% (active). With `Cc1cccc(C)c1NC(=O)N1CC(C)OC(C)C1` (stereo unspecified), the inhibition was -12.3%. Take `CN1C(=O)/C(=C\c2cc(Br)cs2)c2ccccc21`: the inhibition is 76.4% (active). `CCOC(=O)N1CCN(CC(=O)Nc2cc(C)nn2-c2nc3ccccc3s2)CC1`: the inhibition was -4.88%. Turning to `COc1ccc(NC(=O)c2cccc(NC(=O)c3ccco3)c2)c(OC)c1`, the inhibition was 7.82%. Turning to `CC(C)(CCl)C(=O)Nc1ccc(Sc2ccc(F)cc2)cc1`, the inhibition was 83% (active).

Regarding `O=c1[nH]cnc(O)c1C(c1ccc(F)cc1)c1c(O)nc[nH]c1=O`, the inhibition is 8.92%. `CC(=O)N1c2ccc(S(=O)(=O)N3CCCC(C(=O)Nc4ccc(C)cc4C)C3)cc2CC1C` (stereo unspecified): the inhibition was -2.6%.

In the case of `O=C(CN(C(=O)c1csnn1)c1ccc(Br)cc1)NC1CCCC1`, the inhibition is -6.01%. Consider `COc1ccc(OC)c(CNC(=O)c2cc(=O)[nH]c3ccc(S(=O)(=O)N4CCCC4)cc23)c1`, for which the inhibition is -3.87%. Regarding `Cc1ccc(Nc2c(F)c(F)c(F)c(F)c2C(=O)O)c(C)c1`, the inhibition was -5.02%. With `CCOc1cccc(/C=N/NC(=S)NCCN2CCOCC2)c1O`, the inhibition is 22.8%. Regarding `O=C(CN1C(=O)c2ccccc2C1=O)NCc1ccc(C(=O)O)cc1`, the inhibition is 5.13%. In the case of `CCOCCCN(C)C1CCN(C(=O)c2oc3ccccc3c2NC(=O)COc2cccc(C)c2)CC1` it was -8.02%. Turning to `Cc1ccc(CS(=O)(=O)c2ncc(Cl)c(C(=O)Nc3nnc(C)s3)n2)cc1`, the inhibition was 116% (active).

In the case of `CC(C)c1ccc(C(=O)OC2CCOC2=O)cc1` (stereo unspecified), the inhibition is -21.8%. In the case of `COc1cc(CC(=O)NCc2cccs2)cc(OC)c1OC`, the inhibition is -11.7%.

In the case of `CCOc1cc(C2C(C(=O)c3ccco3)=C(O)C(=O)N2Cc2ccccc2)ccc1O` (stereo unspecified), the inhibition was -8.41%.

As for `COc1cc2c(C(=O)O)c(C)n(C)c2c2ccccc12`, the inhibition was -4.47%. Take `Oc1c(Cl)cc(Cl)cc1/C=N/c1ncn[nH]1`: the inhibition was -2.31%.

Turning to `Cc1nonc1C(=O)N/N=C/c1ccc(O)cc1`, the inhibition is 72.1% (active). Take `CCc1c(O)nc(SCC(=O)N2CCCCC2)n(-c2ccccc2C)c1=O`: the inhibition was 13%. In the case of `CC(C)CN(C(=O)c1cccc(S(=O)(=O)N2CCCCC2)c1)C1CCS(=O)(=O)C1` (stereo unspecified), the inhibition is -6.54%. As for `Cc1ccc(NC2CCCN(C(=O)CCC3(C)CC3)C2)cc1C` (stereo unspecified), the inhibition is -22.1%. Turning to `O=C(Nn1c(-c2ccccc2)nc2ccccc2c1=O)c1ccc([N+](=O)[O-])cc1`, the inhibition was -8.82%. With `CCOc1ccccc1NC(=O)CCc1nnc2ccc(NCc3ccco3)nn12`, the inhibition was -9.81%. As to `Cc1ccc(CS(=O)(=O)CCC(=O)NCc2ccc(F)cc2)cc1`, the inhibition was -8.45%. To `COc1ccc(S(=O)(=O)NC(C)C(=O)NCc2ccncc2)cc1Cl` (stereo unspecified) belongs -1.67%. For `O=C(Nc1ccc(-c2nnc(-c3ccccc3)o2)cc1)C1CCCO1` (stereo unspecified), the inhibition was 93.5% (active).

`Cn1c(=NC(=O)c2cnccn2)sc2ccccc21`: the inhibition was 48.7% (active). Turning to `COc1ccccc1N=C(C)C1=C(O)COC1=O`, the inhibition is -4.84%.

Regarding `Cc1ccc(C(=O)N2CCCCCC2)cc1Br`, the inhibition was 20.5%. Turning to `CC(C)n1c(O)c(N=Nc2ccccn2)c2ccccc21`, the inhibition was 11.1%. For the compound `CCOc1cc(/C=C2\SC(N3CCCCC3)=NC2=O)ccc1O`, the inhibition is 67.1% (active). Regarding `Cc1ccc2c(c1)N(CC(=O)N(Cc1ccccn1)Cc1ccco1)C(=O)C(C(C)C)O2` (stereo unspecified), the inhibition is 33.8% (active). In the case of `CCCCC[C@H]1CN(C2CCCCC2)C(=O)[C@@H]1CC(=O)NCc1ccc(OC)cc1`, the inhibition was -2.81%.

On to `COc1ccc(S(=O)(=O)N2CCOC2CNC(=O)C(=O)NCc2ccc(F)cc2)cc1` (stereo unspecified), for which the inhibition was -3.23%. For `CCc1cccc(C)c1NS(=O)(=O)c1cc(Br)cnc1N`, the inhibition is -8.52%. `CCC(Oc1ccccc1C)C(=O)Nc1ccc(S(=O)(=O)Nc2cc(C)on2)cc1` (stereo unspecified): the inhibition is -4.41%. Regarding `O=C1/C(=C/c2cccs2)CCC1C1CCCC1` (stereo unspecified), the inhibition was 136% (active). In the case of `Cc1c(S(=O)(=O)N2CC(C)CC(C)C2)c(=O)n(C)c(=O)n1C` (stereo unspecified) it was -33.2%; in that of `CCCCc1nc(SCC(=O)Nc2nnc(C(C)C)s2)n[nH]1`, 24%. As to `Clc1ccc(-c2nnc(SCc3nc4ccccc4s3)o2)cc1`, the inhibition was 61.6% (active). With `Cc1ccc2nc(N(CCN(C)C)C(=O)C3=COCCO3)sc2c1`, the inhibition was 6.59%. In the case of `COc1ccc2nc(/N=C(\N)NC(=O)Nc3ccccc3)nc(C)c2c1`, the inhibition is 69.1%. Turning to `CCCc1nc(SCC(=O)N2CCCC2)c2c(=O)n(C)c(=O)n(C)c2n1`, the inhibition was -3.54%. In the case of `CCCCc1ccc(NC(=S)N2CCCC(CO)C2)cc1` (stereo unspecified), the inhibition is 87.2% (active). As to `COc1ccc(CN2CCCC(C(=O)N3CCCCC3)C2)cc1` (stereo unspecified), the inhibition was -9.61%. For `O=C(NCCc1ccccc1)C1CCN(S(=O)(=O)c2ccc(Br)s2)CC1`, the inhibition was 9.64%.

Consider `c1c2c(cc3sc(N4CCCCC4)nc13)OCCO2`, for which the inhibition is 14.5%. As to `COCC1CCCN(C(=O)c2ccc3oc(C(C)C)nc3c2)C1` (stereo unspecified), the inhibition is 13.8%. With `O=C(CC(=O)N/N=C\c1ccc(F)cc1)NCCc1ccccc1`, the inhibition is 10.7%. On to `COc1ccc(OCC(=O)Nc2nnc(-c3ccco3)s2)cc1`, for which the inhibition is 2.24%. As to `CCC1=C(OC(=O)N(CC)CC)N2C(=O)OC(=NCCc3c[nH]c4ccccc34)[C@]2(C)[C@H]2C1=CC[C@H]1C(=O)N(CC)C(=O)[C@H]12`, the inhibition is 2.44%. As to `Cc1ccc(NS(=O)(=O)c2ccc(-c3ccc(=O)[nH]n3)o2)c(C)c1`, the inhibition was -12.5%.

On to `CCCC(=O)N1CCC(CCC(=O)NC2CC2)CC1`, for which the inhibition is 14.8%. On to `C[C@@H](O)[C@@H]1NC(=O)[C@H](CCCCN)NC(=O)[C@H](Cc2c[nH]c3ccccc23)NC(=O)[C@H](Cc2ccccc2)NC(=O)[C@H](Cc2ccccc2)NC(=O)[C@H](CC(N)=O)NC(=O)[C@H](CCCCN)NC(=O)[C@@H](NC(=O)[C@@H]2CCCN2)CSSC[C@@H](C(=O)N[C@@H](CCCCN)C(=O)O)NC(=O)[C@H](CO)NC(=O)[C@H](CO)NC(=O)[C@H](Cc2ccccc2)NC1=O` (H-PCKNFFWKTFSSCK-OH; disulfide 2-13), for which the inhibition is -9.69%. On to `O=C(CSc1cccc[n+]1[O-])c1ccc(Cl)cc1`, for which the inhibition is 5.16%. `Cc1sc2nc(SCCO)n(-c3ccccc3)c(=O)c2c1C`: the inhibition is -3.85%. For the compound `CC(=O)c1ccc2c(c1)OCCOCCOc1ccc(C(C)=O)cc1OCCOCCO2`, the inhibition is -5.3%. As for `O=C(CN1CCCCCC1)Nc1ccc(S(=O)(=O)N2CCCCC2)cc1`, the inhibition is -3.01%. In the case of `COc1ccccc1CCNC(=O)c1c(C)nn(CC(C)C)c1Cl` it was 62.8% (active); in that of `CCCCCC(=O)NC(=S)NNC(=O)c1ccc([N+](=O)[O-])cc1`, -13.4%; in that of `CCOc1ccc(S(=O)(=O)NCCCn2ccnc2)cc1NC(C)=O`, -15.3%.

As for `O=C(NCCc1ccc2c(c1)OCCO2)c1cc2ccccc2o1`, the inhibition was 5.6%. Take `COc1ccc(OCC(=O)NNC(=O)c2cccc(C)c2)cc1`: the inhibition was -7.72%. With `COc1cccc2[nH]c(C(=O)NCCc3ccccc3)cc12`, the inhibition was 67.7% (active).

As for `COc1cccc(C(=O)Nc2ccc(N3CCN(C(=O)c4ccco4)CC3)cc2)c1`, the inhibition is 2.21%. With `O=C(Nc1cccc(-c2nc3ncccc3o2)c1)c1ccco1`, the inhibition was 1.9%. On to `O=C(Cc1cccs1)N1CCCC(c2nc(-c3ccc(S(=O)(=O)N4CCCC4)cc3)no2)C1` (stereo unspecified), for which the inhibition was -10.3%. Consider `CC(C)c1ccc(/C=C/C(=O)NNC(=O)c2cccnc2)cc1`, for which the inhibition was 0.769%.

Consider `CCOC(=O)C1(CCc2ccccc2)CCN(Cc2ccco2)CC1`, for which the inhibition was -2.54%. As for `CN(C(=O)CN1C(=O)S/C(=C\c2ccccc2F)C1=O)C1CCS(=O)(=O)C1` (stereo unspecified), the inhibition is -0.834%.

In the case of `COc1ccc(-n2c(=O)[nH]c3cc(C(=O)NCCc4ccc(OC)c(OC)c4)ccc3c2=O)c(OC)c1`, the inhibition is 3.16%. As to `CS(=O)(=O)N1CCc2nc(-c3ccccc3)sc2C1`, the inhibition was 99.9% (active). With `Cc1ccc(-c2cn3cc(C)ccc3n2)cc1`, the inhibition was -49.3%. In the case of `Cc1ccc(SCCN2C(=O)NC(C)(C)C2=O)cc1`, the inhibition was 5.57%.

Take `COc1cccc(C(=O)N2CCC(n3nccc3NC(=O)C3CCOC3)CC2)c1` (stereo unspecified): the inhibition was -9.25%. On to `O=C(NCc1cccc(C(F)(F)F)c1)c1cccc(S(=O)(=O)N2CCN(Cc3ccccc3)CC2)c1`, for which the inhibition is -21.6%.
